The target in experiment [1] is human Fibroblast Growth Factor Receptor 1 (FGFR1), FGFR1 (gene 2260) (UniProt P11362). In words: NVS_ENZ_hFGFR1: NovaScreen (NVS) Enzymatic Assay for human Fibroblast Growth Factor Receptor 1 (FGFR1) (AID 2283159).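 On AC50: hits lower the signal so potencies describe inhibitors of the kinase.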 An outline of the steps: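 Cell-free recombinant kinase with fluorescent substrate, product separated by electrophoretic mobility shift; read 1 hour after dosing, loss of signal relative to DMSO. Initial screen in duplicate at 25 uM, actives followed in concentration series.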

In experiment [2] the target is human Ephrin type-A Receptor 2 (EphA2), EPHA2 (gene 1969) (UniProt P29317). Kind of experiment: NVS_ENZ_hEphA2: NovaScreen (NVS) Enzymatic Assay for human Ephrin type-A Receptor 2 (EphA2) (AID 2283155). On the procedure:
(§1) NVS_ENZ_hEphA2 is a biochemical, single-readout assay that uses extracted gene-proteins in a cell-free assay. Measurements were taken 1 hour after chemical dosing in a 384-well plate.NVS_ENZ_hEphA2 is one of one assay component(s) measured or calculated from the NVS_ENZ_hEphA2 assay. It is designed to make measurements of enzyme activity, a form of enzyme reporter, as detected with fluorescence intensity signals by Fluorescence and electrophoretic mobility shift technology.Data from the assay component NVS_ENZ_hEphA2 was analyzed into 1 assay endpoint. This assay endpoint, NVS_ENZ_hEphA2, was analyzed in the positive analysis fitting direction relative to DMSO as the negative control and baseline of activity. Using a type of enzyme reporter, loss-of-signal activity can be used to understand changes in the enzymatic activity as they relate to the gene EPHA2. Furthermore, this assay endpoint can be referred to as a primary readout, because this assay has produced multiple assay endpoints where this one serves a enzymatic activity function. To generalize the intended target to other relatable targets, this assay endpoint is annotated to the kinase intended target family, where the subfamily is receptor tyrosine kinase.
Binding assays used specific radioligands (tritiated, iodinated) with non-radioactive competitive displacement ligands in agonist or antagonist protocols (as indicated) and various reference compounds and inhibitors to titrate specific binding to receptors and transporters. Most enzyme assays (CYPs, kinases, phosphatases, proteases, HDACs) used recombinant protein and specific substrates (fluorescence mostly, some colorimetric and radioactive) and inhibitors, followed by a biochemical separation of substrate and product. All assays for the biochemical HTS were initially run in duplicate at a single concentration (10 uM for CYP450 assays and 25 uM for all others). […]

The target in experiment [3] is human Ephrin type-A Receptor 1 (EphA1), EPHA1 (gene 2041) (UniProt P21709). In words: NVS_ENZ_hEphA1: NovaScreen (NVS) Enzymatic Assay for human Ephrin type-A Receptor 1 (EphA1) (AID 2283158).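 Further: activity is signal loss versus DMSO meaning EphA1 kinase inhibition.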 An outline of the steps: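 Recombinant kinase, fluorescent substrate, mobility-shift separation, fluorescence read at 1 h. Single-point duplicates at 25 uM; hits (e.g., ≥30% inhibition) run singleton concentration-response, max 50 uM. DMSO = negative control/baseline.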

In experiment [4] the target is human Ephrin type-B Receptor 1 (EphB1), EPHB1 (gene 2047) (UniProt P54762). Kind of experiment: NVS_ENZ_hEphB1: NovaScreen (NVS) Enzymatic Assay for human Ephrin type-B Receptor 1 (EphB1) (AID 2283154). As for the experimental part:
as §1, with “NVS_ENZ_hEphB1” for “NVS_ENZ_hEphA2”, “plate.NVS_ENZ_hEphB1” for “plate.NVS_ENZ_hEphA2”, “NVS_ENZ_hEphB1,” for “NVS_ENZ_hEphA2,”, “EPHB1.” for “EPHA2.”
Binding assays used specific radioligands (tritiated, iodinated) with non-radioactive competitive displacement ligands in agonist or antagonist protocols (as indicated) and various reference compounds and inhibitors to titrate specific binding to receptors and transporters. Most enzyme assays (CYPs, kinases, phosphatases, proteases, HDACs) used recombinant protein and specific substrates (fluorescence mostly, some colorimetric and radioactive) and inhibitors, followed by a biochemical separation of substrate and product. All assays for the biochemical HTS were initially run in duplicate at a single concentration (10 uM for CYP450 assays and 25 uM for all others). […] Each assay was run with positive and negative controls, and concurrent controls on every plate. The follow-up (secondary) screen tested active chemical-pairs in concentration series, as well as a few additional assays not tested in the primary screen, some selected negative inactives, and several cases re-run in the concentration series for confirmatory purposes.

For experiment [5], the target named is human Elastase, ELANE (gene 1991) (UniProt P08246). In words: NVS_ENZ_hElastase: NovaScreen (NVS) Enzymatic Assay for human Elastase (AID 2283153). On the procedure: NVS_ENZ_hElastase is a biochemical, single-readout assay that uses extracted gene-proteins from Human neutrophils in a cell-free assay. Measurements were taken 1.5 hours after chemical dosing in a 96-well plate.NVS_ENZ_hElastase is one of one assay component(s) measured or calculated from the NVS_ENZ_hElastase assay. It is designed to make measurements of enzyme activity, a form of enzyme reporter, as detected with absorbance signals by Spectrophotometry technology.Data from the assay component NVS_ENZ_hElastase was analyzed into 1 assay endpoint. This assay endpoint, NVS_ENZ_hElastase, was analyzed in the positive analysis fitting direction relative to DMSO as the negative control and baseline of activity. Using a type of enzyme reporter, loss-of-signal activity can be used to understand changes in the enzymatic activity as they relate to the gene ELANE. Furthermore, this assay endpoint can be referred to as a primary readout, because this assay has produced multiple assay endpoints where this one serves a enzymatic activity function. To generalize the intended target to other relatable targets, this assay endpoint is annotated to the protease intended target family, where the subfamily is serine protease.
Binding assays used specific radioligands (tritiated, iodinated) with non-radioactive competitive displacement ligands in agonist or antagonist protocols (as indicated) and various reference compounds and inhibitors to titrate specific binding to receptors and transporters. Most enzyme assays (CYPs, kinases, phosphatases, proteases, HDACs) used recombinant protein and specific substrates (fluorescence mostly, some colorimetric and radioactive) and inhibitors, followed by a biochemical separation of substrate and product. All assays for the biochemical HTS were initially run in duplicate at a single concentration (10 uM for CYP450 assays and 25 uM for all others). Assay-chemical combinations meeting a pre-defined threshold (e.g., 30% inhibition and other criteria defined below) were then run in singleton concentration-response format with maximum concentration of 20 uM for CYPs and 50 uM for all others. Each assay was run with positive and negative controls, and concurrent controls on every plate. The follow-up (secondary) screen tested active chemical-pairs in concentration series, as well as a few additional assays not tested in the primary screen, some selected negative inactives, and several cases re-run in the concentration series for confirmatory purposes.

Experiment [6] deals with Protein deacetylase HDAC6 (Homo sapiens) (UniProt Q9UBN7). In words: NVS_ENZ_hHDAC6: NovaScreen (NVS) Enzymatic Assay for human Histone Deacetylase 6 (HDAC6) (AID 2283164). An outline of the steps: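 Recombinant human HDAC6 with fluorescent substrate, 1 h; product separated from substrate by electrophoretic mobility shift. Primary screen in duplicate at 25 uM; actives retested singly in concentration-response up to 50 uM, fitted relative to DMSO.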

Experiment [7] has as its target human Esterase Plasma (ES), BCHE (gene 590) (UniProt P06276). Kind of experiment: NVS_ENZ_hES: NovaScreen (NVS) Enzymatic Assay for human Esterase Plasma (ES) (AID 2283157). A digest of the protocol:
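Chemicals were added to plasma-extracted human enzyme in a cell-free format, and activity was read colorimetrically after 0.25 hour. Activity loss was referenced to DMSO; concentration-response top dose was 50 uM.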

Experiment [8] has as its target Histone deacetylase 3 (Homo sapiens) (UniProt O15379). In words: NVS_ENZ_hHDAC3: NovaScreen (NVS) Enzymatic Assay for human Histone Deacetylase 3 (HDAC3) (AID 2283163). An outline of the steps:
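Recombinant human HDAC3 with fluorescent substrate, 1 h after dosing; product separated from substrate by electrophoretic mobility shift and read by fluorescence. Primary screen at 25 uM in duplicate; actives (e.g. ≥30% inhibition) retested in concentration-response up to 50 uM.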

The target in experiment [9] is human FYN Proto-Oncogene, Src family Tyrosine Kinase (Fyn), FYN (gene 2534) (UniProt P06241). In words: NVS_ENZ_hFyn: NovaScreen (NVS) Enzymatic Assay for human FYN Proto-Oncogene, Src family Tyrosine Kinase (Fyn) (AID 2283161). An outline of the steps: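 Recombinant enzyme with fluorescent substrate, product separated by electrophoretic mobility shift; read 1 h after dosing. Duplicate 25 uM single-point screen, actives retested in concentration series; loss of signal vs DMSO.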

For experiment [10], the target named is human Ephrin type-B Receptor 2 (EphB2), EPHB2 (gene 2048) (UniProt P29323). In words: NVS_ENZ_hEphB2: NovaScreen (NVS) Enzymatic Assay for human Ephrin type-B Receptor 2 (EphB2) (AID 2283156). A digest of the protocol:
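Recombinant kinase with fluorescent substrate, product separated by electrophoretic mobility shift, read 1 h after dosing. Duplicate 25 uM screen, then singleton concentration-response to 50 uM max; loss of signal versus DMSO.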

“And” between values parts separate entries of the source, which are not always exact repeats. Identical values can stand only once. Inconclusive results are not listed. The source holds several records for some structures; these can differ, active in one and inactive in another. The source made the active and inactive calls. How the source made its calls: active means hit-call score of the fitted dose curve at least 0.9, where 1 is the maximum; inconclusive means response in the unintended direction; inactive means score below 0.9.

By AC50 is commonly meant the concentration giving half of the maximal activity seen.

human Elastase, ELANE (gene 1991), sequence (P08246 whole entry, looked up): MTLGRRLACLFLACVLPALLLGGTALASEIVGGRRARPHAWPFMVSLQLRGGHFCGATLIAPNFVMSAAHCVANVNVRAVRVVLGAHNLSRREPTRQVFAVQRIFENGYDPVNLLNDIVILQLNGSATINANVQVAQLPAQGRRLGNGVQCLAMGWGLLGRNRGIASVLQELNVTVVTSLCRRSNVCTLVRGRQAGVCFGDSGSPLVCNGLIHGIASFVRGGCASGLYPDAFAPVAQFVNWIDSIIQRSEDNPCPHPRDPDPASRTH
human Ephrin type-B Receptor 1 (EphB1), EPHB1 (gene 2047), sequence (P54762 whole entry, looked up): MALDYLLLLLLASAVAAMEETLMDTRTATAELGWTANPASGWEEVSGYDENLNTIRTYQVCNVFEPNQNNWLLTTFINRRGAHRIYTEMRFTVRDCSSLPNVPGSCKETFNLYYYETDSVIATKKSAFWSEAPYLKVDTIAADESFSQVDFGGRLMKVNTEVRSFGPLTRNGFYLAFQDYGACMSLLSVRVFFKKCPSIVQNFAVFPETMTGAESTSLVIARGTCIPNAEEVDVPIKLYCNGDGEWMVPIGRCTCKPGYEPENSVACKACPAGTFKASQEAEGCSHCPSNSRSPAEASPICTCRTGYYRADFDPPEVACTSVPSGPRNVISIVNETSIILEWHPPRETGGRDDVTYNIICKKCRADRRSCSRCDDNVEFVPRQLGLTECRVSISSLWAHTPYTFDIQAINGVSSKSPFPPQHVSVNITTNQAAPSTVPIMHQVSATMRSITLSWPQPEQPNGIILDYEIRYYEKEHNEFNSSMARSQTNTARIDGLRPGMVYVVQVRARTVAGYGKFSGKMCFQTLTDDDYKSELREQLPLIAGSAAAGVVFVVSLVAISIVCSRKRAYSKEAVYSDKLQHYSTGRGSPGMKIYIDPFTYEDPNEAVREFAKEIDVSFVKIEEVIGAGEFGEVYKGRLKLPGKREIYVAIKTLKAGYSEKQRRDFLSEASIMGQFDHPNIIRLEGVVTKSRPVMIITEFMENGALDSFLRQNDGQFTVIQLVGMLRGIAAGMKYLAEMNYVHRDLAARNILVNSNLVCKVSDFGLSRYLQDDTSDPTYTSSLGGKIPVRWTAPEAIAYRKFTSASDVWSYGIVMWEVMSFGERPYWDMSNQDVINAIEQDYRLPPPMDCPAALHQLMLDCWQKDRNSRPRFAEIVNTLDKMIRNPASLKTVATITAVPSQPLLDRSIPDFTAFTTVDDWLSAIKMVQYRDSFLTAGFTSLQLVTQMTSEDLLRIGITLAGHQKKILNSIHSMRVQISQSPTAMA
human Fibroblast Growth Factor Receptor 1 (FGFR1), FGFR1 (gene 2260), sequence (P11362 whole entry, looked up): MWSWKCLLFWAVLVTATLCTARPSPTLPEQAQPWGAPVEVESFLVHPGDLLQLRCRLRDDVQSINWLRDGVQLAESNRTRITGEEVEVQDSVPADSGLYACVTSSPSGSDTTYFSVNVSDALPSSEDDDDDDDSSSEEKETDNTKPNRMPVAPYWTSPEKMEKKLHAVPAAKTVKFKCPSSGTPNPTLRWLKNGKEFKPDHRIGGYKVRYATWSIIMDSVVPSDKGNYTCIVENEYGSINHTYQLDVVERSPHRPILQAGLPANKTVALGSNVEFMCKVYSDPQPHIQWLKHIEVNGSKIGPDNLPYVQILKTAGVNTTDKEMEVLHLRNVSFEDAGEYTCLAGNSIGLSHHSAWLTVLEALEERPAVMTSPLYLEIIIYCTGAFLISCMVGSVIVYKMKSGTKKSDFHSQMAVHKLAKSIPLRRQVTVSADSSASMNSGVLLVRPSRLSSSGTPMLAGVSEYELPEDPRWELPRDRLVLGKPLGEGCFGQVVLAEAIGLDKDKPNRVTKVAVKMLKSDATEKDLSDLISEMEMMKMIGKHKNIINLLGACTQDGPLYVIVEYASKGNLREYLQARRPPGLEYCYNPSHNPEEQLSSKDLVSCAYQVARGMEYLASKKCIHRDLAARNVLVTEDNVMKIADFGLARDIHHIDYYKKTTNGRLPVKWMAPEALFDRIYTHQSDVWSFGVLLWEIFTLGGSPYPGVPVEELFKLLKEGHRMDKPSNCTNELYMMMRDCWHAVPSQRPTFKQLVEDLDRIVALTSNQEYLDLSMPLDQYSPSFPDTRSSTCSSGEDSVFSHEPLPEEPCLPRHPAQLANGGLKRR
human Ephrin type-A Receptor 2 (EphA2), EPHA2 (gene 1969), sequence (P29317 whole entry, looked up): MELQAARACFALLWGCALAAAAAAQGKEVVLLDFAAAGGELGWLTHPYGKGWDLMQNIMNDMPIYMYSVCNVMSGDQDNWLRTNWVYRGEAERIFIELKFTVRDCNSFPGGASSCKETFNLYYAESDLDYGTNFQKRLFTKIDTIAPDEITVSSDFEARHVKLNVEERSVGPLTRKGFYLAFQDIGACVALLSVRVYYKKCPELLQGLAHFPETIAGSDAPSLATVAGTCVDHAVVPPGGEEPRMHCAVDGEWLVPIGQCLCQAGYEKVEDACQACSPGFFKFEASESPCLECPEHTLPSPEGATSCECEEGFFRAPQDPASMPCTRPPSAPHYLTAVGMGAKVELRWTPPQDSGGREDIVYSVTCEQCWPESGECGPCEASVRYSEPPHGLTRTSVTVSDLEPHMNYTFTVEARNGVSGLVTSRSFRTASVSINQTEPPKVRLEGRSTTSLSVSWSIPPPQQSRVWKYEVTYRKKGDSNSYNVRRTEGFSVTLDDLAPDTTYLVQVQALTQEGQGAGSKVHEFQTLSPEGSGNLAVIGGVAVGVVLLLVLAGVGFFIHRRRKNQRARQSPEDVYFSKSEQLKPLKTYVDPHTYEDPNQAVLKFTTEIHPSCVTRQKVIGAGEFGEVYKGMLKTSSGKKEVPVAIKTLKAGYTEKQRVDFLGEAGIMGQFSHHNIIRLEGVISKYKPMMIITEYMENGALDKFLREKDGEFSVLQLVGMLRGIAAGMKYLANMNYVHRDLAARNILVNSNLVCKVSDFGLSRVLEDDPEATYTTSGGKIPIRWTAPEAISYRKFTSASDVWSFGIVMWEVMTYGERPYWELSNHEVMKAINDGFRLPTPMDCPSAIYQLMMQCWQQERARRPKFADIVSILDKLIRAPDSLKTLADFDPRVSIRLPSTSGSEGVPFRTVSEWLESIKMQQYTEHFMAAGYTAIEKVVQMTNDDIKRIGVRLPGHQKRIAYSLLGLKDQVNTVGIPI
human Esterase Plasma (ES), BCHE (gene 590), sequence (P06276 whole entry, looked up): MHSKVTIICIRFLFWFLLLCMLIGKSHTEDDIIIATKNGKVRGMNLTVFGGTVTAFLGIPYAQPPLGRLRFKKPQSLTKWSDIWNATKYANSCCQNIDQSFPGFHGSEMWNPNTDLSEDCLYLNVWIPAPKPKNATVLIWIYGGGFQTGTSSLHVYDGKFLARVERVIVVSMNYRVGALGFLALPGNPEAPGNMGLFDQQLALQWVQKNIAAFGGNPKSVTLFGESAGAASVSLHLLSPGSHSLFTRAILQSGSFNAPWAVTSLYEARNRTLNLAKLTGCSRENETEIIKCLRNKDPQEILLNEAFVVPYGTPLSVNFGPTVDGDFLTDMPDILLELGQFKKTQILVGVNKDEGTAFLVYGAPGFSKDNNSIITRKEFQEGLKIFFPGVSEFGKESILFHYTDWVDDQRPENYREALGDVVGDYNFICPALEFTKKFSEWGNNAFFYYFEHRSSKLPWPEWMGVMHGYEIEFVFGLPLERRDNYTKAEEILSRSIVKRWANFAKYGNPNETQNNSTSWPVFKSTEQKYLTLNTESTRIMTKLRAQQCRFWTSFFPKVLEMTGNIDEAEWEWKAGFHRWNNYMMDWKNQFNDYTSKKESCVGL
Histone deacetylase 3 (Homo sapiens), sequence (O15379 whole entry, looked up): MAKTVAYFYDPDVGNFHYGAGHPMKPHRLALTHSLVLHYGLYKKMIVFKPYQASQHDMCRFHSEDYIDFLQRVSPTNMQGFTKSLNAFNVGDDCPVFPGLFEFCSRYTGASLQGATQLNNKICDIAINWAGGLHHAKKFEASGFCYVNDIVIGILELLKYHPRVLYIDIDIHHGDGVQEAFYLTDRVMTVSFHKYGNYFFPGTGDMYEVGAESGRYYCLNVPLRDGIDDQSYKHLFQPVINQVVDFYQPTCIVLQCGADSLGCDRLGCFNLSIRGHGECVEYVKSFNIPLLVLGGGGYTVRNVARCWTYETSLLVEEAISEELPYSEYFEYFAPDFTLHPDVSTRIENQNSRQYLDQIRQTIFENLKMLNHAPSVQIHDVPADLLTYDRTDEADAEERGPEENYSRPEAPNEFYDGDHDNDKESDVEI
human Ephrin type-A Receptor 1 (EphA1), EPHA1 (gene 2041), sequence (P21709 whole entry, looked up): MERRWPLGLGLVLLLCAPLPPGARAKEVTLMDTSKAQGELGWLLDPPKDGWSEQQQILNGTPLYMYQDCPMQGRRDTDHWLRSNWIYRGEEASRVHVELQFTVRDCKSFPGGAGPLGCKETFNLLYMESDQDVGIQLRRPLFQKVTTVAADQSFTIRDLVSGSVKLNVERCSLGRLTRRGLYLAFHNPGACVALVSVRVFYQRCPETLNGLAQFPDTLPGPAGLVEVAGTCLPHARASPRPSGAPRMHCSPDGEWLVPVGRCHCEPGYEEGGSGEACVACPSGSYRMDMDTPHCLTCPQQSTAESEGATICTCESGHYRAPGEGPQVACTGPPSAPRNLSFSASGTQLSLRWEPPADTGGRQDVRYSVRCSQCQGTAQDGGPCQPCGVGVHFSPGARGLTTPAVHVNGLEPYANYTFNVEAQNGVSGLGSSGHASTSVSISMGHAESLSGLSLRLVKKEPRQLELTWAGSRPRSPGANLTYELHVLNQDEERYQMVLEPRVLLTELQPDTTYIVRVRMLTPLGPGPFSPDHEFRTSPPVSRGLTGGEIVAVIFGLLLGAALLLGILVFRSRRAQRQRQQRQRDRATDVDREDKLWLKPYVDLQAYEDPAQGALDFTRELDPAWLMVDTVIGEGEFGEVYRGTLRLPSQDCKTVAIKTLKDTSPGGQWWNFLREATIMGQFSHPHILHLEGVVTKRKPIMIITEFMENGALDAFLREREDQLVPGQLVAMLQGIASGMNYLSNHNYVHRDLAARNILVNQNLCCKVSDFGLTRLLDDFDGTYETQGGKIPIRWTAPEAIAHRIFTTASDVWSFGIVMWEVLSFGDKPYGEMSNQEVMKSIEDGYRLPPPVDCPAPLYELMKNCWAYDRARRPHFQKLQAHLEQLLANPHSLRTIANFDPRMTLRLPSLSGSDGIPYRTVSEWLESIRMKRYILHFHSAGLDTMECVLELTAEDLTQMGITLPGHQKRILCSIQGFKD

In the case of `CC[C@H](C)[C@H]1O[C@]2(C=C[C@@H]1C)C[C@@H]1C[C@@H](C/C=C(\C)[C@@H](O[C@H]3C[C@H](OC)[C@@H](O[C@H]4C[C@H](OC)[C@@H](NC)[C@H](C)O4)[C@H](C)O3)[C@@H](C)/C=C/C=C3\CO[C@@H]4[C@H](O)C(C)=C[C@@H](C(=O)O1)[C@]34O)O2`, the AC50 in experiment [1] was 16.5 µM (active).

In the case of `O=C(O)c1cc(Oc2ccc(C(F)(F)F)cc2Cl)ccc1[N+](=O)[O-]`, the compound was called inactive in [2] and in experiment [3].

Turning to `COP(=O)(OC)C(O)C(Cl)(Cl)Cl` (stereo not drawn), the result in experiment [4] was inactive. Still for that read-out and setting: the entry for `CCCCSP(=O)(SCCCC)SCCCC` is “inactive”. For `CCOP(=S)(OCC)Oc1cc(C)nc(C(C)C)n1`, the call in [5] and in experiment [6] was inactive. Consider `CCOP(=S)(OCC)Oc1ccc([N+](=O)[O-])cc1`, for which the AC50 in experiment [7] was 17.5 µM (active). Same read-out and setting: the figure for `CCOP(=S)(Oc1cnc(C(C)(C)C)nc1)OC(C)C` (stereo not drawn) is 25 µM (active). Consider `CCOP(=S)(OCC)OC(Cl)C(Cl)(Cl)Cl` (stereo not drawn), for which the result in experiment [4] was inactive. Further, the concentration at half-maximal activity (AC50) in [7] is 16.2 µM (active). For the compound `O=c1ccc(=O)[nH][nH]1`, in experiment [8], the AC50 is 14.5 µM (active). Regarding `CNC(=O)Oc1cccc2c1OC(C)(C)O2`, the outcome in experiment [4] was inactive. `COP(=O)(OC)SCn1c(=O)oc2cc(Cl)cnc21`: the AC50 in experiment [7] is 18.5 µM (active). In the case of `CC(C)[C@H](C(=O)O[C@H](C#N)c1cccc(Oc2ccccc2)c1)c1ccc(Cl)cc1`, the compound was called inactive in [5] and in [9]. For `COP(=O)(OC)OC(Br)C(Cl)(Cl)Br` (stereo not drawn), the AC50 in [7] is 3.82 µM (active). For `CCCSP(=O)(OCC)Oc1ccc(Br)cc1Cl` (stereo not drawn), the results for the AC50 in [5] and in experiment [7] were 25 µM (active) and 0.968 µM (active), respectively. For the same compound, the call in experiment [4] was inactive. Regarding `CC(COc1ccc(Oc2ccccc2)cc1)Oc1ccccn1` (stereo not drawn), the compound was called inactive in [4]. Take `CCOP(=O)(OCC)Oc1cc(C)nc(C(C)C)n1`: in [5], the result was inactive. Consider `CN(C)[C@@H]1C(=O)C(C(N)=O)=C(O)[C@@]2(O)C(=O)C3=C(O)c4c(O)cccc4[C@@](C)(O)[C@H]3[C@H](O)[C@@H]12`, for which the concentration at half-maximal activity (AC50) in [2] is 7.61 µM (active); in experiment [1], 5.86 µM (active) and 7.55 µM (active). The compound was called inactive in [2], in experiment [7], in experiment [3] and in experiment [1].

With `CNC(=O)ON=C(SC)C(=O)N(C)C`, in experiment [7], the AC50 was 20.2 µM (active).

Turning to `CCCCOC(=O)c1ccccc1C(=O)O`, the compound was called inactive in experiment [7].

With `CCOC(=O)COc1cc(-c2nn(C)c(OC(F)F)c2Cl)c(F)cc1Cl`, the result in [1] was inactive. `N#CSCSC#N`: the half-maximal activity concentration (AC50) in experiment [6] is 3.68 µM (active).

For the compound `C[N+]1(C)CCCCC1`, in [1], the outcome was inactive. In the case of `S=C1NCCN1`, the result in experiment [5] and in [9] was inactive. As for `CCc1cccc(C)c1N(C(=O)CCl)C(C)COC` (stereo not drawn), the result in [4] was inactive.

In the case of `CNc1cnn(-c2cccc(C(F)(F)F)c2)c(=O)c1Cl`, the compound was called inactive in experiment [10] and in experiment [8].

The values above are taken from PubChem BioAssay (EPA / NIEHS).
